Results from PubChem BioAssay (NCATS).
Records with an inconclusive call do not appear. Where a call stands in place of a potency, no number is given. Calls of active or inactive are those of the source. Calls follow the shape of the dose curve; as a rule, active = well fitted curve in the direction sought with a large enough effect; inconclusive = small, poorly fitted or top-dose-only effect, or another doubt; inactive = no such curve, though single readings can be large; an effect the other way counts as inactive or inconclusive. Numbered stars: 1 amine (or outer) side, 2 acyl side, 3 side chain; on linkers, the order of the positions; unused ones are H or OH. Bridge positions count the residues as written; N and C are the ends. Square brackets hold non-standard residues; d marks the D form. Peptide text beside a SMILES is read from it. * marks the point of attachment. ξ: configuration not given here. ΔAla(Z-3-ureido) = NC(=O)N/C=C(\N)C(=O)O; X2 = NC1=NC(O)CC(C(N[*:1])C(=O)[*:2])N1; ξβ3hOrn = NCCCC(N)CC(=O)*; Dap = NC[CH](N)C(=O)O

Key:
[1] = S16 Schwann cell PMP22 intronic element firefly luciferase assay (AID 624032); also: nearly all actives have a fitted effect of over 30% in size
How it was run: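 Rat S16 Schwann cells stably carrying a PMP22 intronic element-driven Fluc reporter were seeded overnight, then exposed to compounds for 24 h at 37 °C. Luminescence was normalized to PTC124 (positive control) and DMSO (0% activity).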

7G8 = assay: qHTS profiling for inhibitors of Plasmodium falciparum proliferation (AID 504749); also: nearly all actives have a fitted effect of over 60% in size; also: potency is read from the fitted curve at half-maximal effect; settings: P. falciparum in erythrocytes, SYBR Green DNA, 72 h; series mostly up to 28.7 µM
How it was run: (§1)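 P. falciparum-infected erythrocytes (0.3% parasitemia, 2.5% hematocrit final) were exposed to compounds for 72 h at 37 C in 5% CO2, then lysed with SYBR Green buffer overnight at room temperature; parasite DNA fluorescence was normalized to artemisinin and DMSO controls.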

C2A = assay: as above; settings: P. falciparum in erythrocytes, SYBR Green DNA, 72 h; series mostly up to 28.7 µM
How it was run: as §1

CP192 = assay: as above; settings: P. falciparum in erythrocytes, SYBR Green DNA, 72 h; series mostly up to 28.7 µM
How it was run: as §1

CP194 = assay: as above; settings: P. falciparum in erythrocytes, SYBR Green DNA, 72 h; series mostly up to 28.7 µM
How it was run: as §1

CP203 = assay: as above; settings: P. falciparum in erythrocytes, SYBR Green DNA, 72 h; series mostly up to 28.7 µM
How it was run: as §1

CP211 = assay: as above; settings: P. falciparum in erythrocytes, SYBR Green DNA, 72 h; series mostly up to 28.7 µM
How it was run: as §1

CP217 = assay: as above; settings: P. falciparum in erythrocytes, SYBR Green DNA, 72 h; series mostly up to 28.7 µM
How it was run: as §1

CP237 = assay: as above; settings: P. falciparum in erythrocytes, SYBR Green DNA, 72 h; series mostly up to 28.7 µM
How it was run: as §1

CP266 = assay: as above; settings: P. falciparum in erythrocytes, SYBR Green DNA, 72 h; series mostly up to 28.7 µM
How it was run: as §1

CP268 = assay: as above; settings: P. falciparum in erythrocytes, SYBR Green DNA, 72 h; series mostly up to 28.7 µM
How it was run: as §1

CP269 = assay: as above; settings: P. falciparum in erythrocytes, SYBR Green DNA, 72 h; series mostly up to 28.7 µM
How it was run: as §1

CP291 = assay: as above; settings: P. falciparum in erythrocytes, SYBR Green DNA, 72 h; series mostly up to 28.7 µM
How it was run: as §1

CP315 = assay: as above; settings: P. falciparum in erythrocytes, SYBR Green DNA, 72 h; series mostly up to 28.7 µM
How it was run: as §1

CP329 = assay: as above; settings: P. falciparum in erythrocytes, SYBR Green DNA, 72 h; series mostly up to 28.7 µM
How it was run: as §1

DIV30 = assay: as above; settings: P. falciparum in erythrocytes, SYBR Green DNA, 72 h; series mostly up to 28.7 µM
How it was run: as §1

JCK = assay: as above; settings: P. falciparum in erythrocytes, SYBR Green DNA, 72 h; series mostly up to 28.7 µM
How it was run: as §1

PC26 = assay: as above; settings: P. falciparum in erythrocytes, SYBR Green DNA, 72 h; series mostly up to 28.7 µM
How it was run: as §1

SC27B = assay: as above; settings: P. falciparum in erythrocytes, SYBR Green DNA, 72 h; series mostly up to 28.7 µM
How it was run: as §1

TAB109 = assay: as above; settings: P. falciparum in erythrocytes, SYBR Green DNA, 72 h; series mostly up to 28.7 µM
How it was run: as §1

CCC1NC(=O)C(NC(=O)c2ncccc2O)C(C)OC(=O)C(c2ccccc2)NC(=O)C2CC(=O)CCN2C(=O)C(Cc2ccccc2)N(C)C(=O)C2CCCN2C1=O (stereo not given)
Potency [1]: inactive
Potency (7G8): 8.91 µM (active)
Potency (C2A): inactive
Potency (CP192): inactive
Potency (CP194): inactive
Potency (CP203): inactive
Potency (CP211): inactive
Potency (CP217): inactive
Potency (CP237): inactive
Potency (CP266): inactive
Potency (CP268): inactive
Potency (CP269): inactive
Potency (CP291): inactive
Potency (CP315): inactive
Potency (CP329): inactive
Potency (DIV30): inactive
Potency (JCK): inactive
Potency (PC26): inactive
Potency (SC27B): inactive
Potency (TAB109): inactive

NCCCC(N)CC(=O)NC1CNC(=O)C(C2CC(O)N=C(N)N2)NC(=O)/C(=C/NC(N)=O)NC(=O)C(CO)NC(=O)C(CO)NC1=O (stereo not drawn) (ξβ3hOrn-[Dap]SS[ΔAla(Z-3-ureido)][X2]; lactam 1-C; configuration not given here)
Potency [1]: inactive
Potency (7G8): inactive
Potency (C2A): inactive
Potency (CP192): inactive
Potency (CP194): inactive
Potency (CP203): inactive
Potency (CP211): inactive
Potency (CP217): inactive
Potency (CP237): inactive
Potency (CP266): inactive
Potency (CP268): inactive
Potency (CP269): inactive
Potency (CP291): inactive
Potency (CP315): inactive
Potency (CP329): inactive
Potency (DIV30): inactive
Potency (JCK): inactive
Potency (PC26): inactive
Potency (SC27B): inactive
Potency (TAB109): inactive

CC(C)C[C@H](NC(=O)[C@@H](Cc1c[nH]c2ccccc12)NC(=O)[C@@H](Cc1ccc(O)cc1)NC(=O)[C@@H](CO)NC(=O)[C@@H](Cc1c[nH]c2ccccc12)NC(=O)C(Cc1cnc[nH]1)NC(=O)C1CCC(=O)N1)C(=O)N[C@@H](CCCN=C(N)N)C(=O)N1CCC[C@@H]1C(=O)NCC(N)=O (stereo not given in full)
Potency [1]: inactive
Potency (7G8): inactive
Potency (C2A): inactive
Potency (CP192): inactive
Potency (CP194): inactive
Potency (CP203): inactive
Potency (CP211): inactive
Potency (CP217): inactive
Potency (CP237): inactive
Potency (CP266): inactive
Potency (CP268): inactive
Potency (CP269): inactive
Potency (CP291): inactive
Potency (CP315): inactive
Potency (CP329): inactive
Potency (DIV30): inactive
Potency (JCK): inactive
Potency (PC26): inactive
Potency (SC27B): inactive
Potency (TAB109): inactive
